From the supplement of paper PMC11732987, “Enantioselective OTUD7B fragment discovery through chemoproteomics screening and high-throughput optimisation” (Communications Chemistry, 2025)

How the values were obtained:
Experiment in all cases: log2 ratio of Biotin-Ahx-Ub-VS probe labelling (fragment/DMSO); higher = less target engagement (more negative = stronger competition), active = hit call of the paper (q ≤ 0.05, log2 ratio ≤ -1)
Conditions in all cases: compound concentration: 200 uM; treatment time: 3 h
USP19 = biological target: T1, USP19 (UniProt O94966)
T1 sequence (whole entry): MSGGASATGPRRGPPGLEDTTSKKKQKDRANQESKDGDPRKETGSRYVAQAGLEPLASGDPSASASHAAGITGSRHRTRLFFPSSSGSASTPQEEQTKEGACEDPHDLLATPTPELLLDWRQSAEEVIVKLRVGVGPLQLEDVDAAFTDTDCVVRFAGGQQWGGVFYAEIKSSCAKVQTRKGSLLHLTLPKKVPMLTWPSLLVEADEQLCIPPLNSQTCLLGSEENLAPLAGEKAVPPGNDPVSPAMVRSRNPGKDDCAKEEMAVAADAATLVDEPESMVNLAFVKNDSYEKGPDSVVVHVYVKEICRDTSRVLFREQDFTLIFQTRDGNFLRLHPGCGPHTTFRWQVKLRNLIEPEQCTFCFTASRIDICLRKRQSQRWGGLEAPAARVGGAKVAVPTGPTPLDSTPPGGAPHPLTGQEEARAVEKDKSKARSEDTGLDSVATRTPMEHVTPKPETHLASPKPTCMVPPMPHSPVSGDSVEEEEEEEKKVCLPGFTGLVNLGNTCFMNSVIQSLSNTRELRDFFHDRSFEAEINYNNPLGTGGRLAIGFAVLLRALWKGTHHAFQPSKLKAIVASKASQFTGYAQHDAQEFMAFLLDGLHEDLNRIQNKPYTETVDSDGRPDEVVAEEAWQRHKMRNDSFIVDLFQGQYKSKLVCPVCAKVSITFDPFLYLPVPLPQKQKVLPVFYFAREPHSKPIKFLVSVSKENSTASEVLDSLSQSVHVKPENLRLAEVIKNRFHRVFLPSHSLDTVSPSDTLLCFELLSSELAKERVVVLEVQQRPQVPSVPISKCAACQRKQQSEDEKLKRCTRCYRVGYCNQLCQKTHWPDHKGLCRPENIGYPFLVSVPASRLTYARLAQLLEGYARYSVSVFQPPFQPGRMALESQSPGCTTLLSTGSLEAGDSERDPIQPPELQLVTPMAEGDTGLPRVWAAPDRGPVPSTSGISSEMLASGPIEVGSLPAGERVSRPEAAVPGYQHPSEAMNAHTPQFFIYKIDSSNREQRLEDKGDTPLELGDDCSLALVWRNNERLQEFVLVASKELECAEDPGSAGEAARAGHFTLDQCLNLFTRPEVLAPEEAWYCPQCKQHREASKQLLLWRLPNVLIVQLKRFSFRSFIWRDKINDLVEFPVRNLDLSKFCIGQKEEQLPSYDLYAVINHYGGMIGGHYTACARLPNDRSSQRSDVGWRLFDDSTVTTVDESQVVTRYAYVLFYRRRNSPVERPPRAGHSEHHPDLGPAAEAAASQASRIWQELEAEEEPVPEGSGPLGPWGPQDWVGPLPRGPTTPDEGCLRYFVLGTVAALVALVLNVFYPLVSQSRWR
Summary of the method: (§1)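 Each value is an average log2 ratio of fragment to vehicle, tested by unpaired t-test. The underlying Spectronaut label-free quantities were global-median-normalised, and only proteins with ≥2 unique peptides were included. Triplicate HEK293T lysate samples (495 µg) were exposed to fragment at 200 µM or vehicle for 3 h, then to Biotin-Ahx-Ub-VS at 0.5 µM final for 1 h, before NeutrAvidin enrichment of labelled DUBs, LysC and trypsin digestion, and diaPASEF LC-MS/MS.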

USP24 = USP24 (UniProt Q9UPU5)
USP24, sequence (Q9UPU5 whole entry): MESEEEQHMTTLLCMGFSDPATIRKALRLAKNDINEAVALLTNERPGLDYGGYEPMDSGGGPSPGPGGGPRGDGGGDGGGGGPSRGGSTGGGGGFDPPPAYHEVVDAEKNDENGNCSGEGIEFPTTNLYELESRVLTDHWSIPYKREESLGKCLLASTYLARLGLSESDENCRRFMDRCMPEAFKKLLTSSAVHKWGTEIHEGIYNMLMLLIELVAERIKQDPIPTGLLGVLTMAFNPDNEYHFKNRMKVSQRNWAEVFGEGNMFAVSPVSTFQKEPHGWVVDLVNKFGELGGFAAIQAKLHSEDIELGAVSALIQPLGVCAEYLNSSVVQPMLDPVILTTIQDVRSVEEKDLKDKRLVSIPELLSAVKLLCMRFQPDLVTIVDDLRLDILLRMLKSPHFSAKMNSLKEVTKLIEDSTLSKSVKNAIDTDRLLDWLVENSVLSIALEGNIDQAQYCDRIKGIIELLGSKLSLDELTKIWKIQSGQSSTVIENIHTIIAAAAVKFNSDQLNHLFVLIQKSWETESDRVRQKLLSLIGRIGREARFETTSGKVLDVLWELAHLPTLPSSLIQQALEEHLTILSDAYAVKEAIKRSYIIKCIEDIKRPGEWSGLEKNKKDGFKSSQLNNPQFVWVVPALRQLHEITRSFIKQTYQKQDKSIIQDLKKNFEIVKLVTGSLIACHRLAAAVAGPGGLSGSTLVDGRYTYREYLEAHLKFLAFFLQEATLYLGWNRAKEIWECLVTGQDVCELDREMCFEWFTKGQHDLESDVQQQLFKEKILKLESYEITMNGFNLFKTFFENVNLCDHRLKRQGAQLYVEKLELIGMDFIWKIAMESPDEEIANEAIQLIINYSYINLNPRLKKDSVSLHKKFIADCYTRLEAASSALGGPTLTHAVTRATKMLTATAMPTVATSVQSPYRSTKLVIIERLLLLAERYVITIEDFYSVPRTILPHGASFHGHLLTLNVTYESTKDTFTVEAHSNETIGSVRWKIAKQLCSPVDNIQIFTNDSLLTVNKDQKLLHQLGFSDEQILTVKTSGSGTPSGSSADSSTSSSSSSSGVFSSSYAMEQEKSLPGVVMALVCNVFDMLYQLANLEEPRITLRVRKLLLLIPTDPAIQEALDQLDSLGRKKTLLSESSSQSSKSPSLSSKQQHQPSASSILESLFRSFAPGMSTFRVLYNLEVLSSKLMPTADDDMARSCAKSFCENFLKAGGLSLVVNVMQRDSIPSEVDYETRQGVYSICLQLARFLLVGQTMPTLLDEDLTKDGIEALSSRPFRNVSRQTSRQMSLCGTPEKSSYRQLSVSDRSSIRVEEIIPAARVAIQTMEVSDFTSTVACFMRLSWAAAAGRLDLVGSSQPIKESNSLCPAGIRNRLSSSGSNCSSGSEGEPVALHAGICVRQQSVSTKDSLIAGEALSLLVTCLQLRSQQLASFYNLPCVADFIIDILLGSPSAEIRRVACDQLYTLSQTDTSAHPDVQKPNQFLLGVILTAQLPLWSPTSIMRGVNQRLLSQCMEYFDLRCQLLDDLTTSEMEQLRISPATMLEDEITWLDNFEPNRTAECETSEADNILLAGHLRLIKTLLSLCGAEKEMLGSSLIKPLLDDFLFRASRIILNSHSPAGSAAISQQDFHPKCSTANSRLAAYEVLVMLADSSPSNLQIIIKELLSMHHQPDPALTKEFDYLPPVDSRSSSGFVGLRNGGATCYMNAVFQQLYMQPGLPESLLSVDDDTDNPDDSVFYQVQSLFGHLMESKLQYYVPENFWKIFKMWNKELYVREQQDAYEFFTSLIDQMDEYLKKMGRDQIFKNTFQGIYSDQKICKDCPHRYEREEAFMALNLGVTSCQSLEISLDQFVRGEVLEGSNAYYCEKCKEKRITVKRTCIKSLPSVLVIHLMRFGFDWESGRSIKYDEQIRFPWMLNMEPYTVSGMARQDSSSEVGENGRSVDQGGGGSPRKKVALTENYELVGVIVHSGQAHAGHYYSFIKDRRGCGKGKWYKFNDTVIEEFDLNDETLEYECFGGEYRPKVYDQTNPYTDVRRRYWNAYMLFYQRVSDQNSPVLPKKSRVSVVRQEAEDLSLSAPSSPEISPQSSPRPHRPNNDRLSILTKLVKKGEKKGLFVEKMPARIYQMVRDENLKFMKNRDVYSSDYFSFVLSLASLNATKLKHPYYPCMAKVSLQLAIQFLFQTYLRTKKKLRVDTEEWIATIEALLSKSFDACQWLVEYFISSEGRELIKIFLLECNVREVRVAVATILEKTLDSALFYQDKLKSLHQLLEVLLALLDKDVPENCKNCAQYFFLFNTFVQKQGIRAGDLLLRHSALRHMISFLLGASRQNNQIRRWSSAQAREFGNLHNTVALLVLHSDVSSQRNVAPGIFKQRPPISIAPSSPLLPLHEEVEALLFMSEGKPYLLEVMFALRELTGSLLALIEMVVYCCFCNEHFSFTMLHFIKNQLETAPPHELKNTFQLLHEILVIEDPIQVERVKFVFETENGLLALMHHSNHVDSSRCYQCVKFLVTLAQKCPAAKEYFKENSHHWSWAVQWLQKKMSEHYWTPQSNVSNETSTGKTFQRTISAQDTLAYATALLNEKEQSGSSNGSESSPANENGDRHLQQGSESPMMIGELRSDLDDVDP
Summary of the method: as §1

USP25 = biological target: T2, USP25 (UniProt Q9UHP3)
T2 sequence (whole entry): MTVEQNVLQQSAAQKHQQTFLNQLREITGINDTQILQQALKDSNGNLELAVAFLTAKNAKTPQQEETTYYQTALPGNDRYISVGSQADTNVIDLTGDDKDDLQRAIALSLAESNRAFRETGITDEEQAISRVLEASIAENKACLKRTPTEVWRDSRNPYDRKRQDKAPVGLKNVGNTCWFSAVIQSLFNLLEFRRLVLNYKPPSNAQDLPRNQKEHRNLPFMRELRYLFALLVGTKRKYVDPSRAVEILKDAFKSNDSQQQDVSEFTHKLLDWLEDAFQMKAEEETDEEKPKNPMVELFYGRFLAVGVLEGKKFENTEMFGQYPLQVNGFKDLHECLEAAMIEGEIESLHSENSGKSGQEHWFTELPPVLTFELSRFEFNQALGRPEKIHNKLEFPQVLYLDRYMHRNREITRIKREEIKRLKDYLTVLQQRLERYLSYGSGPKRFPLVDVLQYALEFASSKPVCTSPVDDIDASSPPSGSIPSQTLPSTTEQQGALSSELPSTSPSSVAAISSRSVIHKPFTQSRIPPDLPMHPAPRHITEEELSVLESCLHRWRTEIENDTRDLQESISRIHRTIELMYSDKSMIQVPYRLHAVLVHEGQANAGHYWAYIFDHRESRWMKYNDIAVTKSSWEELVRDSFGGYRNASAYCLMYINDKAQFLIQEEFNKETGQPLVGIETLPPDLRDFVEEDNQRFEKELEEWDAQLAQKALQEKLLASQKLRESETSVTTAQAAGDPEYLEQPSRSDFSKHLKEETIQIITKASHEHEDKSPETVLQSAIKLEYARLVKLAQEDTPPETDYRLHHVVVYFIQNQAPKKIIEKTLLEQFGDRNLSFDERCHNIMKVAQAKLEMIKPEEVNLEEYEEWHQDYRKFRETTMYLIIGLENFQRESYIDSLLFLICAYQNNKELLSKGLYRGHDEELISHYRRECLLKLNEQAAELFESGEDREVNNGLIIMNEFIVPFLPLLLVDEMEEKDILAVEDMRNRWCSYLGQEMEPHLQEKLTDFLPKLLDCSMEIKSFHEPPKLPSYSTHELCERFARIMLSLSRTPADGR
Summary of the method: as §1

USP28 = biological target: T3, USP28 (UniProt Q96RU2)
T3 sequence (whole entry): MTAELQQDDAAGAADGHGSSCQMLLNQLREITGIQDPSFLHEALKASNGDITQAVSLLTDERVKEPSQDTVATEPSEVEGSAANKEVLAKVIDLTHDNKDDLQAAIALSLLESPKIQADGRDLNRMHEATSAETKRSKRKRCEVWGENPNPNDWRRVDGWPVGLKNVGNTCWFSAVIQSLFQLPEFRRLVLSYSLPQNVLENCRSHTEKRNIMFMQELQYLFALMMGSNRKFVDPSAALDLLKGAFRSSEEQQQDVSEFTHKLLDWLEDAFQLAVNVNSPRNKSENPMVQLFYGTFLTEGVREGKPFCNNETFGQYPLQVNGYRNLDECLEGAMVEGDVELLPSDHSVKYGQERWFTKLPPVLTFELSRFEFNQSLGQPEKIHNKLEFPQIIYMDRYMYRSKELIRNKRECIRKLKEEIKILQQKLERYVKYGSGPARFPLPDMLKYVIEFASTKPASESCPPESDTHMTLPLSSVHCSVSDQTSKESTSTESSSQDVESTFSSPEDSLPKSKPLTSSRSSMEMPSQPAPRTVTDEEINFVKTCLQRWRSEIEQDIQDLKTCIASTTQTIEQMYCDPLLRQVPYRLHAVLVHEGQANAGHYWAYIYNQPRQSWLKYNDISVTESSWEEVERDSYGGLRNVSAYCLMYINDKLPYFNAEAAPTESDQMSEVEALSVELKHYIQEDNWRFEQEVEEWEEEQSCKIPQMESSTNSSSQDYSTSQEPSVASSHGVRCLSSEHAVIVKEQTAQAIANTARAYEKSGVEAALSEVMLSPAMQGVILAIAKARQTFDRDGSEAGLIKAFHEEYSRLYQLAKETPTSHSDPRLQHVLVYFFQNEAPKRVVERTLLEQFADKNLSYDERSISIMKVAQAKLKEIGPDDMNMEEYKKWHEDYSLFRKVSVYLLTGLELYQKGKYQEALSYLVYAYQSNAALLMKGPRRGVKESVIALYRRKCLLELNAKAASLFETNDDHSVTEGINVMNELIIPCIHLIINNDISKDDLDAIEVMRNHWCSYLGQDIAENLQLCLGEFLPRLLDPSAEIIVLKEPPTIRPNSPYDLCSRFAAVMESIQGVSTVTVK
Summary of the method: as §1

Measured: log2 ratio of Biotin-Ahx-Ub-VS probe labelling

Cl.O=C(CN1CCN(C(=O)CCl)CC1)Nc1ccc(F)cc1
inactive: USP19 -0.172 | USP24 -0.098 | USP25 0.0867 | USP28 0.0845
